Screening data from PubChem BioAssay.
Only some compounds are listed: those with a hit (about 10% of all), similar ones and a draw of the others.
NIH3T3 tox – NIH 3T3 cell cytotoxicity; NIH 3T3 viability, CellTiter-Glo ATP luminescence, 48-72 h; Potency, µM (highest dose often 96.7 µM), for the others: at the highest dose activity change, negative = cytotoxicity, actives largely listed as inhibitors; actives 4.3% (n = 94,000); AID 1345082; note: potency is the fitted concentration of half-maximal effect; % is set by controls: 0 for no effect and ±100 for the full control effect; nearly all actives have a fitted effect of over 55% in size
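Cytotoxicity is measured as loss of cellular ATP: NIH 3T3 cells (400/well) are exposed to compound for 48 or 72 hr at 37 °C, then CellTiter-Glo luminescence is imaged after 10 min at room temperature.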
Luciferase inh – blocks purified firefly luciferase enzyme activity. P08659. purified P. pyralis luciferase, luminescence, biochemical. Potency, µM (highest dose often 115 µM), most hits filed as inhibitors. actives 2.5% (n = 76,000). AID 1347043; note: potency is the fitted concentration of half-maximal effect; % is set by controls: 0 for no effect and ±100 for the full control effect; nearly all actives have a fitted effect of over 65% in size
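Luminescence read by CCD imager after adding enzyme (10nM final) to wells holding compound, titrated in qHTS. Substrates 10uM each D-luciferin and ATP; buffer 50mM Tris acetate pH 7.5, 10mM Mg acetate, Tween-20, BSA.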
hNpr1 antagonist – blocks ANP-stimulated signaling of human Npr1 receptor | HEK293 hNpr1 GloSensor cGMP, ANP-stimulated luminescence | actives 1.6% (n = 76,000) | AID 1347048 | Potency, µM (titrated, usually from 46.3 µM), without a hit: at the top dose activity change, negative = inhibition, usual class: inhibitors | P16066; calls by dose curve; note: potency is the fitted concentration of half-maximal effect; % is set by controls: 0 for no effect and ±100 for the full control effect; nearly all actives have a fitted effect of over 60% in size
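HEK293 cells stably expressing human Npr1 and cGMP GloSensor pGS-40F, loaded 2 h with 2% GloSensor reagent, given compound 30 min at room temperature. Luminescence read before and 20 min after 0.1 nM hNppA.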
HEK cytotox – cytotoxic compounds in HEK 293 cells | HEK 293 viability, ATP luminescence (CellTiter-Glo), 48-72 h | Potency, µM (titrated, usually from 115 µM), inactives show at the top dose activity change, negative = cytotoxicity, actives largely listed as inhibitors | actives 6.6% (n = 94,000) | AID 1345083; note: potency is the fitted concentration of half-maximal effect; % is set by controls: 0 for no effect and ±100 for the full control effect; nearly all actives have a fitted effect of over 60% in size
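Cells seeded first (HEK 293, 250 cells/well), then compound added by pintool. Incubation ran 48 or 72 hr at 37 degree Celsius. CellTiter-Glo was added and luminescence imaged after 10 min at room temperature.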
GPT2 inhibitor – GPT2 alanine aminotransferase inhibition. Potency, µM (titrated, usually from 57.7 µM), inactives show top-dose activity change, negative = inhibition, actives largely listed as inhibitors. AID 1671188. Q8TD30. Recombinant GPT2, coupled pyruvate oxidase/HRP Amplex Red fluorescence. actives 0.25% (n = 100,000); note: potency is the fitted concentration of half-maximal effect; % is set by controls: 0 for no effect and ±100 for the full control effect; nearly all actives have a fitted effect of over 60% in size
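GPT2 10ng/uL, a-KG 250uM, L-Ala 2mM, HEPES pH7.5 + 0.0001% Tween; 30 min RT. Then Amplex mix (PO/HRP/ThPP), 30 min RT dark, fluorescence. AOA 50uM used as positive control.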
Npr1 antag conf – confirmation of human Npr1 natriuretic peptide receptor antagonists; actives 76% (n = 1,400); shares compounds with hNpr1 antagonist; Potency, µM (doses to about 57.6 µM), for the others: top-dose activity change, negative = inhibition, most hits filed as inhibitors; HEK293 hNpr1 cGMP GloSensor luminescence, ANP-stimulated; calls by dose curve; note: potency is the fitted concentration of half-maximal effect; nearly all actives have a fitted effect of over 70% in size
NPR2 antag – antagonizes human Npr2, subtype selectivity check; shares compounds with hNpr1 antagonist; HEK293 hNpr2 GloSensor cGMP luminescence, CNP-stimulated; Potency, µM (highest dose often 57.6 µM), without a hit: at the top dose activity change, negative = inhibition, usual class: inhibitors; actives 67% (n = 1,400); AID 1347046; calls by dose curve; note: potency is the fitted concentration of half-maximal effect; nearly all actives have a fitted effect of over 70% in size
FLuc counter – counter-screen for Npr1 antagonists: firefly luciferase inhibitors | shares compounds with hNpr1 antagonist | purified FLuc enzyme, luminescence, Km substrate | Potency, µM (series often up to 57.6 µM), inactives show top-dose activity change, negative = inhibition, most hits filed as inhibitors | actives 0.7% (n = 1,400) | AID 1347047; note: potency is the fitted concentration of half-maximal effect; 0% is about no effect
GloSensor ctrl – reduces cGMP signal in GloSensor control cells; shares compounds with hNpr1 antagonist; actives 69% (n = 1,400); HEK293 GloSensor cGMP, SNP-stimulated, luminescence; Potency, µM (titrated, usually from 57.6 µM), for inactives: top-dose activity change, negative = inhibition, usual class: inhibitors; calls by dose curve; note: potency is the fitted concentration of half-maximal effect; % is set by controls: 0 for no effect and ±100 for the full control effect; nearly all actives have a fitted effect of over 70% in size
GPT2 inh cnf – confirmation of human GPT2 inhibitors; GPT2 enzyme, coupled Amplex Red pyruvate fluorescence; actives 90% (n = 95); shares compounds with GPT2 inhibitor; Potency, µM, usual class: inhibitors
* = called active by the depositor; i = inactive; ? = inconclusive; · = no result given; [ ] = another dose, or the depositor's remark. Unless noted, calls come from the whole dose curve; as a rule, active = well fitted curve in the direction sought with a large enough effect; inconclusive = small, poorly fitted or top-dose-only effect, or another doubt; inactive = no such curve, though single readings can be large; an effect the other way counts as inactive or inconclusive.

SMILES	NIH3T3 tox	Luciferase inh	hNpr1 antagonist	HEK cytotox	GPT2 inhibitor	Npr1 antag conf	NPR2 antag	FLuc counter	GloSensor ctrl	others
COc1cc(N2CCC(N3CCN(C)CC3)CC2)ccc1Nc1ncc(Cl)c(Nc2ccccc2S(=O)(=O)C(C)C)n1	·	·	·	·	2.2µM*	·	·	·	·	GPT2 inh cnf=3.1*
O=c1c2nc(Nc3cccc(F)c3)ccc2ncn1-c1ccccc1	·	·	·	·	0%[88.5 µM]	·	·	·	·
COc1ccc(CN2CCOc3nc(-c4cc(F)cc(F)c4)ncc3C2=O)cc1	?	i	-24%[70.6 µM]	?	-8%[88.5 µM]	·	·	·	·
CNC(=O)c1cccc(-c2cnc(Nc3ccc(N4CCOCC4)cc3)c3c2CCO3)c1	?	0.63µM*	-7%[70.6 µM]	79µM*	?	·	·	·	·	GPT2 inh cnf=6.3*
COc1cc(N2CCC(N(C)C)CC2)ccc1Nc1ncc(Cl)c(Nc2ccccc2P(C)(C)=O)n1	·	·	·	·	1.9µM*	·	·	·	·	GPT2 inh cnf=2.2*
COc1ccc(CC(=O)N2CCCN(c3cc(-c4ccc(OC)cc4)[nH]n3)CC2)cc1	?	i	?	?	?	?	?	0%	-19%
COc1ccc(N2CCN(C3CCCN(Cc4cc(=O)[nH]c(=O)[nH]4)C3)CC2)cc1 (stereo unspecified)	-3%	i	-3%	2%	?	·	·	·	·	GPT2 inh cnf=6.9*
O=C(Nc1ccc2c(c1)CCC2)N1CCc2c(nc3cc(-c4ccccc4)[nH]n3c2=O)C1	-19%	i	-13%	-25%	i	·	·	·	·
COc1ccc(CNC(=O)c2cc3n(n2)CC(c2ccc(Cl)cc2)OC3)cc1 (stereo unspecified)	?	i	22µM*	32µM*	i	27µM*	22µM*	-6%	22µM*
CCCN1C(=O)Cc2ccccc2C1C(=O)NCc1cc(OC)ccc1OC (stereo unspecified)	-26%	i	-26%	?	i	?	?	3%	-11%
O=C(C1CCCCN1Cc1ccc(-c2ccsc2)cc1)N1CCCC1 (stereo unspecified)	-33%	·	·	?	i	·	·	·	·
COCCn1nc2n(c1=O)CCN(C(=O)CCc1c(C)noc1C)CC2	-1%	i	4%	-2%	i	·	·	·	·
CC(=O)Nc1ccc(-c2c(C3CC3)nn(-c3cccc(C)c3)c2OC(C)=O)cc1	i	i	1%	-9%	?	·	·	·	·	GPT2 inh cnf=9.7*
CC1=C[C@@H](CNC(=O)c2ccc(C#N)cc2)[C@H](C(C)C)C[C@H]1Cc1nnc(-c2ccncc2)o1	?	i	?	?	-15%	·	·	·	·
COc1cc(N2CCOCC2)ccc1Nc1ncc(Cl)c(Nc2ccccc2NS(C)(=O)=O)n1	·	·	·	·	5µM*	·	·	·	·	GPT2 inh cnf=1.5*
O=C(c1ccc(F)cc1)N1CC(c2noc(-c3ccccc3)n2)C1	-15%	i	0%	-12%	5%	·	·	·	·
COc1ccc(-c2noc(CC3CCN(C(=O)c4ccccc4C)CC3)n2)cc1	?	i	10µM*	?	-20%	15µM*	17µM*	3%	12µM*
O=C(N1CCN(C/C=C/c2ccccc2)CC1)C12CNCC1CNC2 (stereo unspecified)	?	i	-6%	?	2%	·	·	·	·
O=C1N(C2CCOCC2)C[C@H]2CN(Cc3ccc(C(F)(F)F)cc3)CCN12	-23%[138 µM]	i	?	?	i	·	·	·	·
CC(=O)N1CC2(CCCN2CC2CC2)Cc2ccccc21 (stereo unspecified)	i	·	·	i	-7%[88.5 µM]	·	·	·	·
COc1cc(N2CCN(C)CC2)ccc1Nc1nccc(-c2cn(C)c3cnccc23)n1	·	·	·	·	3.5µM*	·	·	·	·	GPT2 inh cnf=2.4*
C[C@@H]1CN(C2CCN(C(=O)c3cc[nH]c3)CC2)C[C@H](C)O1	i	i	4%	1%	-3%	·	·	·	·
CN1C[C@H](NCc2ccc(F)cc2)CCC[C@@H](C(=O)N(C)Cc2cccnc2)CC1=O	-13%[174 µM]	i	-6%[70.6 µM]	?	-3%[88.5 µM]	·	·	·	·
COc1ccc(C(=O)NCCn2ccn3nc(-c4ccc(C)c(C)c4)cc3c2=O)cc1F	2%	i	-21%	?	i	·	·	·	·
Cc1nn(-c2ccccc2)c(C)c1[C@@H]1C=C[C@@H](NC(=O)CCCC(=O)O)C1	i	i	6%[70.6 µM]	i	i	·	·	·	·
SMILES	NIH3T3 tox	Luciferase inh	hNpr1 antagonist	HEK cytotox	GPT2 inhibitor	Npr1 antag conf	NPR2 antag	FLuc counter	GloSensor ctrl	others
CC(C)c1ccc(CC(=O)N2CCCc3ncc(C(=O)N(C)c4ccccc4)cc32)cc1	?	i	?	?	-9%[88.5 µM]	35µM*	44µM*	0%[86.2 µM]	44µM*
CCCC1c2nccn2CCCN1C(=O)c1cn2ccccc2n1 (stereo unspecified)	-6%	i	-6%	-20%	2%	·	·	·	·
CCCn1nc(C)c(-c2cc(C(=O)N3CCCCC3c3noc(COCC4CC4)n3)[nH]n2)c1C (stereo unspecified)	?	·	·	?	4%	·	·	·	·
CC(C)CNC(=O)c1cc(N2CCOCC2)cc2c1OCCN2C	·	·	·	·	·	·	·	·	·	GPT2 inh cnf=2*
CC(=O)Nc1ccc(NC(=O)c2cc3n(n2)CC(c2ccc(Br)cc2)OC3)cc1 (stereo unspecified)	?	?	?	?	-3%	·	·	·	·
CN1c2cc(C(=O)Nc3ccc(Cl)cc3)ccc2C(=O)N2CCCCC21 (stereo unspecified)	?	?	0%	?	i	·	·	·	·
